This is an account of results in PubChem BioAssay AID1259418 (Broad Institute, 2018).

Hit rate of the full screen: of about 3,400 compounds, about 840 (25%) were called active. Roughly 11% stayed inconclusive and do not appear here.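 Rule for the calls: active = fitted half-maximal concentration of signal decrease at or below twice the sample's top tested concentration; inconclusive = flat curve between -70 and -30 percent, or poor fit; inactive = flat within 30 percent, signal rise, or potency above limit.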 The list is a sample of the results. Potency and affinity values are given separately.

This assay can be described thus: T. gondii growth inhibition with IFN-gamma, dose response, cell-based, ME49Luc, HeLa, luciferase, 72 h (AID 1259418). Particulars: T. gondii ME49Luc in IFN-y HeLa, hits give low values, -100% = high-dose IFN-γ control wells; at 19.5 µM unless noted.
For the compound `CCS(=O)(=O)N1CC[C@H]2[C@@H]1CCN2Cc1cnn(C)c1`, the max activity is 27.1% (inactive).

`COc1ccc(-c2nc(Nc3ccc(OC)c(Cl)c3)c3ccccc3n2)cc1`: the max activity is 16.4% [at 2.6 µM] (inactive).

For `COc1ccc(-c2nc(Nc3cc(Cl)c(OC)cc3OC)c3ccccc3n2)cc1`, the max activity was 18.3% (inactive).

Regarding `Cc1ccc(S(=O)(=O)N2CCC3(CC2)OC(C(=O)N(C)C)Cn2ccnc23)cc1` (centres undefined), the max activity was 40.3% (inactive).

`O=C(Nc1ccc2c(c1)OCO2)N1C[C@@H]2N[C@H](C1)C2c1ccc(C=Cc2ccccc2)cc1` (some centres undefined): the max activity was 116% [at 1.2 µM] (inactive).

Consider `O=C(CN1CCOCC1)N1C[C@@H]2N[C@H](C1)C2c1ccc(/C=C/c2ccccc2)cc1` (some centres undefined), for which the max activity was 41.5% [at 10 µM] (inactive).

`COc1ccccc1NC(=O)N1C[C@@H]2N[C@H](C1)C2c1ccc(/C=C/c2ccccc2)cc1` (some centres undefined): the max activity is -98% (inactive).

Take `N#Cc1cccc(-c2ccc(C3[C@@H]4CN(C(=O)c5ccc6c(c5)OCO6)C[C@H]3N4)cc2)c1` (some centres undefined): the max activity was 17.9% (inactive).

Regarding `O=C(C1CC1)N1C[C@@H]2N[C@H](C1)C2c1ccc(/C=C/c2ccccc2)cc1` (some centres undefined), the max activity was 92.7% [at 0.08 µM] (inactive).

Take `N#Cc1ccc(-c2ccc([C@@H]3[C@H]4CNC[C@@H]3N4Cc3ccc4c(c3)OCO4)cc2)cc1`: the max activity is 28.6% [at 10 µM] (inactive).

Consider `O=C(Nc1ccccc1F)N1C[C@@H]2N[C@H](C1)C2c1ccc(/C=C/c2ccccc2)cc1` (some centres undefined), for which the max activity is 85.7% [at 1.2 µM] (inactive).

Consider `Cc1cccc(N2CCN(C(=O)c3ccc(-c4csc(C5CC5)n4)cc3)CC2C)c1` (centres undefined), for which the max activity is 40.1% (inactive).

For `CCN1C(=O)CCc2cc(NC(=O)c3ccc(Br)o3)ccc21`, the max activity is 15.9% [at 10 µM] (inactive).

Regarding `Cc1ccc(-c2coc(-c3ccc(NC(=O)Nc4ccccc4Br)cc3)n2)cc1`, the max activity is -10.7% [at 10 µM] (inactive).

Turning to `CCc1ccccc1NC(=O)CN1CCC2(CC1)N=C(c1cccc(Cl)c1)C(=O)N2`, the max activity is 9.92% (inactive).

Consider `Cn1c(=O)c(C(=O)NCc2ccccc2Cl)cc2cccnc21`, for which the max activity was 196% (inactive).

As to `Cc1ccccc1N(Cc1nc(-c2cccc(Cl)c2)oc1C)S(=O)(=O)c1cccs1`, the max activity was -9.43% [at 5 µM] (inactive).

In the case of `CCOc1ccc(-c2nc(CN(c3ccccc3C)S(=O)(=O)c3cccs3)c(C)o2)cc1OC`, the max activity is -13.1% [at 0.16 µM] (inactive).

As to `CCOc1ccc(-c2nc(CN(c3ccccc3OCC)S(=O)(=O)c3cccs3)c(C)o2)cc1`, the max activity is 6.64% (inactive).

For the compound `Cc1ccccc1N(Cc1nc(-c2ccc(OC(C)C)cc2)oc1C)S(=O)(=O)c1cccs1`, the max activity was 4.55% (inactive).

For the compound `CCOC(=O)CSC1=Nc2ccccc2C2=NC(CC(=O)NCc3ccco3)C(=O)N12` (centres undefined), the max activity was 21.4% [at 1.35 µM] (inactive).

Regarding `COc1ccc(C(=O)Nc2ccc(-c3nc(-c4cc(C)ccc4C)co3)cc2)cc1`, the max activity was 9.17% (inactive).

For the compound `COc1ccccc1C(=O)N1CCC2(CC1)Nc1ccc(C)c(C)c1-n1cccc12`, the max activity is -7.27% [at 1.35 µM] (inactive).

For the compound `CN1CCC(N2CCN(c3ncccc3-c3nnc(-c4ccc(Cl)cc4)o3)CC2)CC1`, the max activity was 4.69% (inactive).

Regarding `Cc1ccc(NC(=O)Nc2ccc(-c3nc(-c4ccccc4)co3)cc2)cc1Cl`, the max activity was 9.34% (inactive).

On to `CCOc1ccc(NC(=O)COc2nc(C)nc3ccccc23)cc1`, for which the max activity is 30.4% [at 10 µM] (inactive).

On to `Cc1ccc2c(c1C)-n1cccc1C1(CCN(C(=O)COc3ccc(F)cc3)CC1)N2`, for which the max activity was -9.55% [at 0.16 µM] (inactive).

In the case of `Cc1ccc(-c2coc(-c3ccc(NC(=O)CC4CCCCC4)cc3)n2)cc1`, the max activity was -15.2% (inactive).

Consider `CCOc1ccccc1N(Cc1nc(-c2cccc(Cl)c2)oc1C)S(=O)(=O)c1cccs1`, for which the max activity is 6.9% (inactive).

`COc1ccccc1N(Cc1nc(-c2ccccc2)oc1C)S(=O)(=O)c1cccs1`: the max activity was -5.51% [at 0.68 µM] (inactive).

As for `CCOc1ccccc1N(Cc1nc(-c2cccc(C)c2)oc1C)S(=O)(=O)c1cccs1`, the max activity is 10.6% (inactive).

Take `COc1ccccc1N(Cc1nc(-c2ccc(OC(C)C)cc2)oc1C)S(=O)(=O)c1cccs1`: the max activity was -8.76% [at 0.35 µM] (inactive).

For `O=C(O)CN1C[C@H]2c3ccccc3C(OCC3CC3)[C@@H]2C1` (some centres undefined), the max activity was 42.3% (inactive).

Turning to `CCc1ccc2c(c1)cc(S(=O)(=O)c1ccccc1)c(=O)n2CC(=O)NC1CCCC1`, the max activity is 14.3% [at 0.16 µM] (inactive).

On to `COc1ccc(-c2nc(Nc3ccc(C)c(F)c3)c3ccccc3n2)cc1`, for which the max activity is 17.7% [at 2.6 µM] (inactive).

On to `O=C(Cn1cccc1-c1nc(-c2ccccc2)cs1)N1CCC2(CC1)OCCO2`, for which the max activity was -15.4% [at 2.6 µM] (inactive).

On to `COc1ccccc1N(Cc1nc(-c2ccccc2)oc1C)S(=O)(=O)c1ccccc1C`, for which the max activity was 9.45% [at 5 µM] (inactive).

As for `Cc1csc([C@H]2C[C@H]3CCN(C(=O)c4cnccn4)C[C@@H]3O2)n1`, the max activity is 48.1% (inactive).

Consider `COc1ccc(-c2nc(C)c(-c3ccc(SCc4ccc(C(F)(F)F)cc4)nn3)s2)cc1`, for which the max activity was 8.72% [at 2.6 µM] (inactive).

Take `CCCCC(=O)N1CCC2(CC1)Nc1cc(OC)ccc1-n1cccc12`: the max activity is 14.1% [at 2.6 µM] (inactive).

Consider `Cc1ccc(-c2nc(CN3CCN(C(=O)Nc4ccccc4Cl)CC3)c(C)o2)cc1`, for which the max activity was 16.4% [at 2.6 µM] (inactive).

Turning to `O=C(CC1N=C2c3ccccc3N=C(SCc3ccc(Cl)cc3)N2C1=O)NCc1ccc(F)cc1` (centres undefined), the max activity is 15% (inactive).

On to `O=C(CC1N=C2c3ccccc3N=C(SCc3cccc(Cl)c3)N2C1=O)NCc1ccc(F)cc1` (centres undefined), for which the max activity is 30.2% (inactive).

On to `CCOC(=O)CSC1=Nc2ccccc2C2=NC(CC(=O)NCCc3ccccc3)C(=O)N12` (centres undefined), for which the max activity is 64.6% (inactive).

Regarding `O=C(CC1N=C2c3ccccc3N=C(SCc3cccc(Cl)c3)N2C1=O)NCc1ccc2c(c1)OCO2` (centres undefined), the max activity is 19.4% [at 10 µM] (inactive).

On to `O=C(CC1N=C2c3ccccc3N=C(SCc3ccccc3Cl)N2C1=O)NCc1ccccc1` (centres undefined), for which the max activity is 12.8% [at 2.6 µM] (inactive).

As to `O=C(CC1N=C2c3ccccc3N=C(SCc3ccccc3Cl)N2C1=O)NCc1ccc(F)cc1` (centres undefined), the max activity was -7.22% [at 0.16 µM] (inactive).

On to `COc1ccccc1-c1nc(Cn2nnc(-c3nc(-c4ccc(Cl)cc4)no3)c2C)c(C)o1`, for which the max activity was 9.29% (inactive).

Consider `COc1ccc(C(=O)Nc2ccc(-c3nc(-c4ccc(C)cc4)co3)cc2)cc1OC`, for which the max activity was 61.6% [at 10 µM] (inactive).

Consider `COC(=O)c1ccc(NC(=O)Nc2ccc(-c3nc(-c4ccc(C)cc4C)co3)cc2)cc1`, for which the max activity was 12.9% [at 0.68 µM] (inactive).

With `CN(C)c1cccc(C(=O)N2CSC[C@@H]2C(=O)NCCc2csc(-c3ccccc3)n2)c1`, the max activity was 9.09% [at 0.16 µM] (inactive).

As to `CCOC(=O)c1ccc(NC(=O)CN2CCC3(CC2)N=C(c2ccccc2)C(=O)N3)cc1`, the max activity was 23.6% (inactive).

Regarding `COc1ccc(-c2nc(CN(c3ccc(OC)cc3)S(=O)(=O)c3ccccc3C)c(C)o2)cc1`, the max activity was 2.45% (inactive).

In the case of `Cc1oc(-c2ccccc2)nc1Cn1nnc(-c2nc(-c3ccc(OC(C)C)cc3)no2)c1C`, the max activity is -7.48% [at 5 µM] (inactive).

Regarding `CCc1nc(OCC(=O)Nc2ccccc2Br)c2ccccc2n1`, the max activity was 18.5% [at 0.68 µM] (inactive).

`O=C(NCCc1csc(-c2ccccc2)n1)[C@H]1CSCN1S(=O)(=O)c1ccccc1F`: the max activity is 11.9% [at 0.16 µM] (inactive).

Turning to `O=C(Nc1ccccc1)[C@@H]1[C@@H](CO)[C@@H]2Cn3c(ccc(C4=CCCCC4)c3=O)[C@@H]2N1Cc1cocn1`, the max activity is 31.9% (inactive).

Take `Cc1cccc(-c2noc(-c3nnn(Cc4nc(-c5cccc(C)c5)oc4C)c3C)n2)c1`: the max activity is 17.9% (inactive).

With `Cc1ccc(-c2coc(-c3ccc(NC(=O)NCCc4ccccc4)cc3)n2)c(C)c1`, the max activity is 27.7% [at 0.35 µM] (inactive).

On to `Cc1ccc(NC(=O)CN2CCC3(CC2)N=C(c2cccc(F)c2)C(=O)N3)cc1C`, for which the max activity is -21.1% (inactive).

`CCOc1ccc(NC(=O)N2CCN(Cc3nc(-c4ccccc4C)oc3C)CC2)cc1`: the max activity is -9.52% (inactive).

`Cc1nc(OCC(=O)Nc2ccc(C(C)C)cc2)c2ccccc2n1`: the max activity is 15.7% [at 1.35 µM] (inactive).

With `CC(C)CCNC(=O)CC1Nc2c3ccccc3nc(=S)n2C1=O` (centres undefined), the max activity was 41.3% (inactive).

On to `CCOc1ccccc1NC(=O)CN1CCC2(CC1)N=C(c1cccc(Cl)c1)C(=O)N2`, for which the max activity was 5.75% (inactive).

Consider `COc1ccccc1-c1nc(Cn2nnc(-c3nc(-c4cccc(F)c4)no3)c2C)c(C)o1`, for which the max activity is -3.46% [at 1.35 µM] (inactive).

As to `Cc1ccc(-c2nc(Cn3nnc(-c4nc(-c5cccc(C)c5)no4)c3C)c(C)o2)cc1`, the max activity is -13% [at 5 µM] (inactive).

With `Cc1ccccc1-c1ccc(C2[C@@H]3CN(C(=O)C4CCOCC4)C[C@H]2N3)cc1` (some centres undefined), the max activity was 20.5% (inactive).

For `CCCNC(=O)N1CCc2nc(-c3ccc(OC)cc3)sc2C1`, the max activity is 12.7% [at 10 µM] (inactive).

With `O=C(NC1CCCCC1)N1C[C@@H]2N[C@H](C1)C2c1ccc(-c2ccc(F)cc2)cc1` (some centres undefined), the max activity is 23.1% [at 10 µM] (inactive).

On to `Cc1ccc(NC(=O)COc2nc(C)nc3ccccc23)c(C)c1`, for which the max activity is 13.8% [at 0.68 µM] (inactive).

As to `COc1ccc(-c2nc(Nc3ccc(F)c(Cl)c3)c3ccccc3n2)cc1`, the max activity was 19.7% (inactive).

Regarding `CO[C@H]1CCN(c2ccc(C)nn2)[C@H]1Cc1cnn(C)c1`, the max activity is -9.84% [at 1.2 µM] (inactive).

With `Cc1nc(-c2ccc(F)cc2)sc1-c1ccc(SCc2ccccc2Cl)nn1`, the max activity is 10% [at 0.16 µM] (inactive).

Take `Cc1ccc(-c2nc(Cn3nnc(-c4nc(-c5ccccc5Cl)no4)c3C)c(C)o2)cc1`: the max activity is -11.4% [at 2.6 µM] (inactive).
